Unmarked numbers belong to inactive results.
Test system: Aedes aegypti larvae
Assay: larval motility relative to same well at 0 h (fraction); higher = more motile (less active compound), active = 0.4 or less
Conditions: 10 µM
Method in brief: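 Aedes aegypti larvae were hatched at 25 °C in pond salt solution with yeast, collected after 18–24 h, and dispensed at about 10 per well (100 µL) in 96-well plates. Compounds were tested at 10 µM in 1% v/v DMSO, and each plate carried solvent and larvicide control wells. INVAPP movies of 200 frames at 100 ms intervals were recorded at 0, 2 and 24 h, and each value is the median of three independent larval batches. Relative motility is each well's score divided by that same well's starting score.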

With CO[C@@]1(NC(=O)Cc2cccs2)C(=O)N2C(C(=O)O)=C(COC(N)=O)CS[C@@H]21 as the compound, how does the larval motility (2 h) read?
Its larval motility is 0.909.

And the larval motility (24 h)?
Its larval motility is 1.17.

What does the source list for Nc1nc(C(F)(F)F)cc2c1[nH]c(=O)n2Cc1ccccc1?
larval motility (2 h): 0.857; larval motility (24 h): 0.614

What does the source list for Nc1cnn(C2OC(CO)C(O)C2O)c(=O)n1 (stereo not drawn)?
larval motility (2 h): 1.16; larval motility (24 h): 1.33

Which results are given for [N-]=[N+]=N[C@H]1C[C@H](n2ccc(=O)[nH]c2=O)O[C@@H]1CO?
larval motility (2 h): 1.11; larval motility (24 h): 0.881

Which larval motility (2 h) does the source give for CC(N)C(=O)NC(CCCCN)C(=O)NC(CCCNC(=N)N)C(=O)NC(Cc1c[nH]cn1)C(=O)NC(Cc1c[nH]cn1)C(=O)NCC(=O)NC(Cc1ccc(O)cc1)C(=O)NC(CCCCN)C(=O)NC(CCCNC(=N)N)C(=O)NC(CCCCN)C(=O)NC(Cc1ccccc1)C(=O)NC(Cc1c[nH]cn1)C(N)=O (stereo not drawn) here?
The larval motility was 0.858.

What about the larval motility (24 h) of the same compound?
Its larval motility is 1.19.

For COc1ccc2cc3[n+](cc2c1OCCN(CCn1cncn1)Cc1ccc(F)cc1F)CCc1cc2c(cc1-3)OCO2, which larval motility (2 h) is on record?
Its larval motility is 0.821.

And the larval motility (24 h)?
Its larval motility is 0.778.

Which larval motility (2 h) does the source give for C[C@H]1[C@@H](c2cccc(C(F)(F)F)c2)OC(=O)N1C(=O)NCc1cncc2ccccc12 here?
The larval motility was 0.716.

And the larval motility (24 h)?
The larval motility was 0.359 (active).

With CC(C)CCN1C(=O)C(C2=NS(=O)(=O)c3cc(NS(C)(=O)=O)ccc3N2)=C(O)[C@@H]2[C@H]3CC[C@H](C3)[C@@H]21 as the compound, how does the larval motility (2 h) read?
Its larval motility is 0.853.

What about the larval motility (24 h) of the same compound?
The larval motility was 0.888.

How did the larval motility (2 h) turn out when O=C(Nc1ccccc1C(=O)O)c1cccc(Oc2ccccc2)c1 was run?
The larval motility was 0.522.

And the larval motility (24 h)?
The larval motility was 1.44.

— the supplement of paper PMC8540655
